In all, about 3,000 compounds went through this assay and about 1,600 (53%) were called active. About 10% were inconclusive and are not listed. The set was probably picked from earlier hits. Not all results are given here. A number with no mark means an inactive call.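 How the source made its calls: active means Flux at 10 µM at least 3 SD below or above vehicle control mean in one or both replicates; inconclusive means no clear call, values can overlap the other calls; inactive means the rest.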
The molecules below were run against ATP-sensitive inward rectifier potassium channel 1 (Homo sapiens) (UniProt P48048) (assay: ROMK channel modulator hit retest, confirmation, cell-based, thallium flux, duplicate, resupplied hits (AID 1917)). Conditions: fluorescence ratio, at 10 µM, active compounds read low.
Sequence of ATP-sensitive inward rectifier potassium channel 1 (Homo sapiens) (P48048 whole entry, looked up): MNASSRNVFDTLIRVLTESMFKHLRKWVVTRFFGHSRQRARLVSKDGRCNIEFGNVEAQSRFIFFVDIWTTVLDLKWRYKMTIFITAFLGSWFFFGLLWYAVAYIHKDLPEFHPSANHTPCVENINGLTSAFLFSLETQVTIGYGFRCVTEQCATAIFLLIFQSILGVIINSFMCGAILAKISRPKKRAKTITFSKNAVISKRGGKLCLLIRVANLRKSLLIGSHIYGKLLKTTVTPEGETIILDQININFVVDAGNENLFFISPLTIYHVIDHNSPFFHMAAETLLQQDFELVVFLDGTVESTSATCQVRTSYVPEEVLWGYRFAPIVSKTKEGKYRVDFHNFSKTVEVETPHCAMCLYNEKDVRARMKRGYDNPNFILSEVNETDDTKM

SMILES	normalized thallium flux (F/F0 slope)
CCOc1ccc2nc(Cl)c(C3CC(c4ccccc4)=NN3C(=O)c3cccs3)cc2c1 (configuration not stated)	0.084
O=C(Nc1ccccc1-c1ccccc1)c1cccs1	0.0658 (active)
O=C1C(=O)N(c2ccccc2)c2ccccc21	0.0906
O=C(Cn1nc(CNc2ccc(Cl)cc2)[n+]2c1CCCCC2)c1ccc(Cl)cc1	0.0549 (active)
COC(=O)C[n+]1cccc2ccccc21	0.0529 (active)
Cc1cc(/C=N/NC(N)=O)c(C)n1C1CCCCC1	0.0777
CCOc1ccc(-n2cnnn2)cc1S(=O)(=O)N1CCC(C)CC1C (configuration not stated)	0.0657 (active)
c1ccc2c(c1)CSc1sccc1C2=C1CCNCC1	0.0498 (active)
Cc1ccc(N2C(=O)C3CC3C2=O)cc1 (configuration not stated)	0.0794
CS(=O)(=O)c1ccc(Cl)c(NC(=O)Nc2ccccc2)c1	0.0706
O=C(CN1CCOCC1)N/N=C/c1ccc(-c2ccc(Br)cc2)o1	0.0674 (active)
C=CCOc1cccc(CNn2cn[nH]c2=S)c1	0.0819
C=CCn1cnc2scc(-c3ccccc3)c2c1=O	0.049 (active)
CCn1c(/C=C/Nc2ccccc2)[n+](CC)c2ccc(C(=O)OCC(F)(F)F)cc21	0.0522 (active)
CCSc1sc(CC)cc1C=O	0.106 (active)
Cc1cc2cc(CN(Cc3cccs3)Cc3nnnn3CC3CCCO3)c(=O)[nH]c2cc1C (configuration not stated)	0.0575 (active)
O=C(CCN1CCc2ccccc2C(O)(c2ccccc2)C1)c1ccc2c(c1)OCCO2 (configuration not stated)	0.0602 (active)
Fc1ccc2[nH]c3c(N4CCSCC4)ncnc3c2c1	0.0617 (active)
CC(C)CN(CC(C)C)CC(O)CN(c1ccccc1)S(=O)(=O)c1ccccc1[N+](=O)[O-] (configuration not stated)	0.0763
Cc1cccc(Oc2c([N+](=O)[O-])c(=O)n(C)c3ccccc23)c1	0.063 (active)
O=C(/C=C/c1ccc(Cl)c([N+](=O)[O-])c1)c1cccnc1	0.0474 (active)
O=C(CN1C(=O)NC2(CCCCC2)C1=O)NCCC1=CCCCC1	0.0839
COc1ccc(Nc2cc(C)nc(-n3nc(C)cc3C)n2)cc1	0.0854

SMILES	normalized thallium flux (F/F0 slope)
Clc1ccc(-n2nnnc2-c2cnc(-c3ccccn3)nc2-c2cccs2)cc1	0.0713
NC(=O)c1ccccc1N(Cc1ccccc1)S(=O)(=O)c1ccccc1	0.0757
CCCN(CCC)CC(O)COc1ccccc1C(=O)Nc1ccccc1 (configuration not stated)	0.055 (active)
O=C(Nc1cccc(C(F)(F)F)c1)c1ccc(N2CCNCC2)c([N+](=O)[O-])c1	0.0632 (active)
Cc1nnnn1/C(=C\c1ccccc1)C(=O)OCC(=O)N1CC2(C)CC1CC(C)(C)C2 (configuration not stated)	0.0442 (active)
CCCC(c1nnnn1C(C)(C)C)N1CCN(Cc2ccccc2)CC1 (configuration not stated)	0.0716
COc1ccc([N+](=O)[O-])cc1N(CC(O)CN(CC(C)C)CC(C)C)S(=O)(=O)c1ccc(C)cc1 (configuration not stated)	0.0621 (active)
CC(NC(=O)CC1SC(N)=NC1=O)c1ccccc1 (configuration not stated)	0.087
O=C(Cc1ccccc1Cl)N1CCN(c2ccccn2)CC1	0.0716
CCCCCCCCCCOC(=O)C[N+](C)(C)CC1CCCCC1O (configuration not stated)	0.0597 (active)
CCOC(=O)c1c(NC(=O)CCl)sc(C(=O)N(CC)CC)c1C	0.0722
Cc1cccc2cc(CN(Cc3nnnn3Cc3ccccc3)C3CCCC3)c(=O)[nH]c12	0.055 (active)
CC(=O)Nc1cccc(OCC(=O)/C=C2\N(C)c3ccccc3C2(C)C)c1	0.0622 (active)
O=[N+]([O-])c1ccc(N=Cc2c(O)ccc3ccccc23)cc1	0.064 (active)
O=C(CN1CCCCCC1)NCCN1C(=O)S/C(=C\c2ccccc2Cl)C1=O	0.0525 (active)
N#C/C(=C\c1ccccc1C(F)(F)F)C(=O)Nc1ccccc1F	0.0489 (active)
O=C1c2cccc3c([N+](=O)[O-])ccc(c23)C(=O)N1CC1CCCO1 (configuration not stated)	0.0565 (active)
O=C(O)c1ccc2c(c1)C(=O)N(c1ccc(/C=C/C(=O)c3ccccc3)cc1)C2=O	0.0504 (active)
COc1ccc(C(CCNCc2ccccc2F)c2ccc(F)cc2)cc1 (configuration not stated)	0.0609 (active)
CCN1C(=O)/C(=C2/Sc3ccccc3N2CCCS(=O)(=O)O)SC1=S	0.0827
Cc1cc(C(C)(C)C)oc1C(=O)N(CC(=O)NC1CCCC1)Cc1ccc(Cl)cc1	0.0748
N#Cc1c(N)n(CCOC(=O)c2ccc(Cl)cc2)c2nc3ccccc3nc12	0.0672 (active)
O=C1COc2ccc(NC(=O)N3CCN(c4ccc(F)cc4)CC3)cc2N1	0.0765

SMILES	normalized thallium flux (F/F0 slope)
Cc1cccn2c(=O)c3cc(C(=O)N4COCC4(C)C)n(C)c3nc12	0.0444 (active)
O=C(CN1C(=O)NC(Cc2ccccc2)(Cc2ccccc2)C1=O)NCC1CCCCC1	0.056 (active)
O=C(/C=C/Sc1ncn[nH]1)c1ccc(Cl)cc1	0.0389 (active)
CCOC(=O)Cc1csc(SCC(=O)NC(C)C23CC4CC(CC(C4)C2)C3)n1 (configuration not stated)	0.0513 (active)
COc1ccc(C(=O)OCC(=O)c2ccc(C)c(S(=O)(=O)N3CCOCC3)c2)cc1OC	0.0776
CCOC(=O)N/N=C1\CC(C)S(=O)(=O)c2ccc(Cl)cc21 (configuration not stated)	0.0738
Cc1ccccc1CCN(CC(=O)NC1CCCCC1)C(=O)c1csnn1	0.0568 (active)
COc1ccc2[nH]c(=O)c(CNc3ccc(C)c(C)c3)cc2c1	0.0713
COCCNC(=O)/C(C#N)=C/c1cccc(OCc2ccccc2)c1	0.042 (active)
Cc1ccc(CNC(=O)CC2Sc3ccccc3NC2=O)cc1 (configuration not stated)	0.086
N#C/C(=C\C1=C(N2CCOCC2)C(=C\c2ccccc2)/CC1)C(=O)Nc1ccccc1F	0.0509 (active)
O=C(Cc1ccc(Br)cc1)N1CCN(c2ccccn2)CC1	0.0628 (active)
CN(C)/C=C(/C(=O)c1ccc(Cl)c(Cl)c1)c1nnnn1-c1ccccc1	0.0735
CCOC(=O)C1=C(C)N=c2s/c(=C\C(=O)OC)c(=O)n2C1c1ccc(OC)cc1 (configuration not stated)	0.0406 (active)
O=C(Nc1ccc(N2CCOCC2)cc1)c1ccc(-c2ccccc2[N+](=O)[O-])o1	0.108 (active)
Cc1cccc(-n2c(SCC(=O)Nc3cccc(S(=O)(=O)NC4=NCCCCC4)c3)nc3ccccc3c2=O)c1C	0.0482 (active)
Cc1ccc(S(=O)(=O)C2(S(=O)(=O)c3ccc(C)cc3)CCCC2)cc1	0.0776
CCOc1ccccc1C1C(C(=O)OC)=CN(C)C=C1C(=O)OC	0.0653 (active)
COc1ccc(Br)cc1C(=O)Nc1cccc(C)c1C	0.0855
CC(C)(C)CC(C)(C)NCC(O)COCCOc1ccc(Br)cc1 (configuration not stated)	0.0489 (active)
CCC(c1nnnn1C1CCCC1)N(Cc1cccs1)Cc1cc2cccc(C)c2[nH]c1=O (configuration not stated)	0.0635 (active)
N=c1n(CCc2ccccc2)c2ccccc2n1Cc1ccccc1F	0.0479 (active)
COc1ccccc1-n1c(C)nc2cc(C(=O)NCc3ccc4c(c3)OCO4)ccc21	0.0924

SMILES	normalized thallium flux (F/F0 slope)
N=c1c2c(-c3ccccc3)c(-c3ccccc3)n(Cc3ccccc3)c2ncn1CCCO	0.0532 (active)
N#C/C(=C/c1cccc([N+](=O)[O-])c1)c1nnc2n1CCCCC2	0.0362 (active)
CN(NC(=O)c1ccccc1F)c1nc(C(F)(F)F)nc2ccccc12	0.0894
Cc1ccc2c(=O)oc(N(C)C)nc2c1	0.0826
CSc1cccc(NC(=S)N(Cc2ccccc2)Cc2ccccn2)c1	0.0791
COc1cc2c(cc1OC)C(/C=C/c1ccco1)=NCC2	0.0485 (active)
CCCOc1ccc(C(=O)C(CCC(CNCC)C(=O)c2ccc(OCCC)cc2)CNCC)cc1 (configuration not stated)	0.0393 (active)
COc1ccc(-c2[nH]ncc2CN(C)Cc2c(C)n[nH]c2C)c(OC)c1	0.0773
CC(C)(c1ccccc1)c1ccc(OCCN)cc1	0.0605 (active)
CC(NCc1ccccc1OC1CCCC1)c1ccccc1 (configuration not stated)	0.0563 (active)
Cc1nc2ccccc2nc(=O)c1NNc1ccc([N+](=O)[O-])cc1	0.0842
CC1=CC2=NC(=O)/C(=C/c3coc4ccccc4c3=O)C(=N)N2O1	0.0388 (active)
C#CCOCCOCCOCCNc1nc(N2CCN(C(=O)[C@H](CCC(=O)O)n3cc(C(N)CO)nn3)CC2)nc(N2CCN(C(=O)[C@H](CCCCN)n3cc(C(N)[C@H](C)CC)nn3)CC2)n1 (some centres not stated)	0.0789
COc1ccccc1-n1c(=S)[nH]c2c(sc(=S)n2-c2ccc(C)cc2C)c1=O	0.0774
Cn1c(SCC(=O)N2CCCc3ccccc32)nc2ccccc2c1=O	0.0629 (active)
CC(C(=O)NC1CCCC1)N(c1ccc(Oc2ccccc2)cc1)S(C)(=O)=O (configuration not stated)	0.061 (active)
COc1ccccc1N1CCN(CCCCOc2ccc(F)cc2)CC1	0.0581 (active)
CSc1nc2nc3c(c(=O)n2[nH]1)CCC3	0.0761
Cc1cc(/C=C2/C(=N)N3C(=NC2=O)SN=C3S(C)(=O)=O)c(C)n1-c1ccccc1	0.0746
O=C(/C=C/c1ccc(Cl)cc1Cl)c1cccnc1	0.0511 (active)
Cc1ccc(C)c(NC(=O)CSc2nc3c(oc4ccccc43)c(=O)n2-c2ccccc2)c1	0.077
O=C(CCl)N(Cc1cccc([N+](=O)[O-])c1)c1cccc(Cl)c1	0.0469 (active)
COc1ccc(N=Cc2c(O)[nH]c3ccccc23)cc1OC	0.0799
